# “And” between values parts separate entries of the source, which are not always exact repeats. Identical values can stand only once. Over roughly 2,900 compounds, “IRF Lucia reporter activity, fold change vs agonist alone” has its median near 0.9; the highest 2% begin near 2.8. What follows is part of a selection rich in the highest values, with near analogues and random picks from the rest.
# How the values were obtained:
# RAW-Dual [1] = experiment: IRF Lucia reporter activity, fold change vs agonist alone; cytotoxicity flag (confluency mask): not cytotoxic; higher = enhanced IRF activity
# Procedure, shortened: (§1)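 After 50 nL of library stock was delivered by pin tool to RAW-Dual macrophages (50,000 cells/well, DMEM, 384-well plates), a PRR agonist was added 1 h later and the plates were kept at 37 °C, 5% CO2. Twenty hours later, IRF was read from supernatant by QuantiLuc luminescence and NF-κB by QuantiBlue absorbance at 620 nm. Reporter activity is stated as fold change over agonist-alone wells. Wells with IncuCyte confluency under 70% of agonist controls in both mask sets were counted as cytotoxic.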
# RAW-Dual [2] = experiment: IRF Lucia reporter activity, fold change vs agonist alone; higher = enhanced IRF activity; details: agonist: MPLA (TLR4) […]
# Procedure, shortened: as §1
# RAW-Dual [3] = experiment: IRF Lucia reporter activity, fold change vs agonist alone; cytotoxicity flag (confluency mask): cytotoxic (confluency <70% of control); higher = enhanced IRF activity
# Procedure, shortened: as §1
# [4] = agonist: 3'3'-cGAMP (STING) 10 ug/mL
# [5] = library stock concentration (final ~1000-fold dilution): 10 mM, cytotoxicity flag (confluency mask): not cytotoxic
smiles,measurement,setting,value
Cc1nnc(NC(=O)c2nc(S(=O)(=O)Cc3ccc(F)cc3)ncc2Cl)s1 (library stock concentration (final ~1000-fold dilution): 10 mM),IRF Lucia reporter activity,RAW-Dual [1]; [4],0.0452
same,IRF Lucia reporter activity,RAW-Dual [1]; agonist: LPS (TLR4) 0.1 ug/mL,0.308
CN1CCC(COc2cnc(-c3cccc(Cn4nc(-c5cccc(C#N)c5)ccc4=O)c3)nc2)CC1 (library stock concentration (final ~1000-fold dilution): 10 mM),IRF Lucia reporter activity,RAW-Dual [1]; [4],0.676
same,IRF Lucia reporter activity,RAW-Dual [1]; agonist: LPS (TLR4) 0.1 ug/mL,3.96
CC(C)CCn1c(CN2CCN(C(=O)C3CC3)CC2)nc2c1c(=O)n(C)c(=O)n2C (library stock concentration (final ~1000-fold dilution): 10 mM),IRF Lucia reporter activity,RAW-Dual [1]; [4],0.987
same,IRF Lucia reporter activity,RAW-Dual [1]; agonist: LPS (TLR4) 0.1 ug/mL,0.989
CN(C)CCOc1ccc(-c2nc(-c3ccncc3)c(-c3ccc4c(c3)CC/C4=N\O)[nH]2)cc1 (library stock concentration (final ~1000-fold dilution): 10 mM),IRF Lucia reporter activity,RAW-Dual [1]; [4],0.992
same,IRF Lucia reporter activity,RAW-Dual [1]; agonist: LPS (TLR4) 0.1 ug/mL,3.04
CN1CCC(CNc2ccc3ncc(-c4cccc(OC(F)(F)F)c4)n3n2)CC1,IRF Lucia reporter activity,RAW-Dual [2]; [5],1.07
CN1CCC(CNc2ccc3ncc(-c4cccc(OC(F)(F)F)c4)n3n2)CC1 (library stock concentration (final ~1000-fold dilution): 10 mM),IRF Lucia reporter activity,RAW-Dual [1]; [4],1.03
same,IRF Lucia reporter activity,RAW-Dual [1]; agonist: LPS (TLR4) 0.1 ug/mL,0.089
OCCn1cc(-c2ccc3c(c2)CC/C3=N\O)c(-c2ccncc2)n1 (library stock concentration (final ~1000-fold dilution): 10 mM),IRF Lucia reporter activity,RAW-Dual [1]; [4],0.614
same,IRF Lucia reporter activity,RAW-Dual [1]; agonist: LPS (TLR4) 0.1 ug/mL,0.658
OCCn1cc(-c2ccc3c(c2)CC/C3=N\O)c(-c2ccncc2)n1,IRF Lucia reporter activity,RAW-Dual [2]; [5],0.784
CC(C)=CCC[C@](C)(O[C@@H]1O[C@H](CO)[C@@H](O)C(O)[C@H]1O)[C@H]1CC[C@]2(C)[C@H]1[C@H](O)CC1[C@@]3(C)CC[C@H](O)C(C)(C)[C@@H]3[C@@H](O[C@@H]3O[C@H](CO)[C@@H](O)[C@H](O)[C@H]3O[C@@H]3O[C@@H](C)[C@H](O)[C@@H](O)[C@H]3O)C[C@]12C (stereo partly drawn) (library stock concentration (final ~1000-fold dilution): 10 mM),IRF Lucia reporter activity,RAW-Dual [1]; [4],1.16
same,IRF Lucia reporter activity,RAW-Dual [1]; agonist: LPS (TLR4) 0.1 ug/mL,1.03
NC1C(O)OC(CO)C(O)C1O (stereo not drawn) (library stock concentration (final ~1000-fold dilution): 10 mM),IRF Lucia reporter activity,RAW-Dual [1]; [4],0.143
same,IRF Lucia reporter activity,RAW-Dual [1]; agonist: LPS (TLR4) 0.1 ug/mL,0.267
CN1CCC(COc2cnc(-c3cccc(Cn4nc(-c5cccc(C#N)c5)ccc4=O)c3)nc2)CC1,IRF Lucia reporter activity,RAW-Dual [2]; [5],1.37
CC(C)N(CCC(c1ccccc1)c1cc(CO)ccc1O)C(C)C (stereo not drawn) (library stock concentration (final ~1000-fold dilution): 10 mM),IRF Lucia reporter activity,RAW-Dual [1]; [4],0.857
same,IRF Lucia reporter activity,RAW-Dual [1]; agonist: LPS (TLR4) 0.1 ug/mL,0.982
CN(C)CCOc1ccc(-c2nc(-c3ccncc3)c(-c3ccc4c(c3)CC/C4=N\O)[nH]2)cc1,IRF Lucia reporter activity,RAW-Dual [2]; [5],1.04
CCCCCCCCCCCCCC(=S)NCCCCC(NC(=O)OCc1ccccc1)C(=O)Nc1ccccc1 (stereo not drawn) (library stock concentration (final ~1000-fold dilution): 10 mM),IRF Lucia reporter activity,RAW-Dual [1]; [4],0.949
same,IRF Lucia reporter activity,RAW-Dual [1]; agonist: LPS (TLR4) 0.1 ug/mL,1.09
COc1ccc2cc(-c3[nH]c(-c4ccc(S(C)=O)cc4)nc3-c3ccncc3)ccc2c1 (stereo not drawn) (library stock concentration (final ~1000-fold dilution): 10 mM),IRF Lucia reporter activity,RAW-Dual [1]; [4],0.0441
same,IRF Lucia reporter activity,RAW-Dual [1]; agonist: LPS (TLR4) 0.1 ug/mL,0.466
COc1ccc2cc(-c3[nH]c(-c4ccc(S(C)=O)cc4)nc3-c3ccncc3)ccc2c1 (stereo not drawn),IRF Lucia reporter activity,RAW-Dual [2]; [5],0.798
CC(C)N(CCC(c1ccccc1)c1cc(CO)ccc1O)C(C)C (stereo not drawn),IRF Lucia reporter activity,RAW-Dual [2]; [5],0.986
CCCC1CC(C(=O)NC(C(C)Cl)C2OC(SC)C(OP(=O)(O)O)C(O)C2O)N(C)C1 (stereo not drawn),IRF Lucia reporter activity,"RAW-Dual [2]; library stock concentration (final ~1000-fold dilution): 10 mM water, cytotoxicity flag (confluency mask): not cytotoxic",1.42
CCCC1CC(C(=O)NC(C(C)Cl)C2OC(SC)C(OP(=O)(O)O)C(O)C2O)N(C)C1 (stereo not drawn) (library stock concentration (final ~1000-fold dilution): 10 mM water),IRF Lucia reporter activity,RAW-Dual [1]; [4],1.23
same,IRF Lucia reporter activity,RAW-Dual [1]; agonist: LPS (TLR4) 0.1 ug/mL,0.95
CCOC(=O)C1=C(C)NC(C)=C(C(=O)OC)C1c1cccc(Cl)c1Cl (stereo not drawn),IRF Lucia reporter activity,RAW-Dual [2]; [5],1.08
CCCC(=O)OCOC(=O)C1=C(C)NC(C)=C(C(=O)OC)C1c1cccc(Cl)c1Cl (stereo not drawn) (library stock concentration (final ~1000-fold dilution): 10 mM),IRF Lucia reporter activity,RAW-Dual [1]; [4],1.02
same,IRF Lucia reporter activity,RAW-Dual [1]; agonist: LPS (TLR4) 0.1 ug/mL,0.873
COC(=O)C1=C(C)NC(C)=C(C(=O)OCC(C)C)C1c1ccccc1[N+](=O)[O-] (stereo not drawn) (library stock concentration (final ~1000-fold dilution): 10 mM),IRF Lucia reporter activity,RAW-Dual [1]; [4],0.585
same,IRF Lucia reporter activity,RAW-Dual [1]; agonist: LPS (TLR4) 0.1 ug/mL,0.872
CCOC(=O)C1=C(COCCN)NC(C)=C(C(=O)OC)C1c1ccccc1Cl (stereo not drawn) (library stock concentration (final ~1000-fold dilution): 10 mM),IRF Lucia reporter activity,RAW-Dual [3]; [4],0.715 and 0.401
same,IRF Lucia reporter activity,RAW-Dual [3]; agonist: LPS (TLR4) 0.1 ug/mL,2.55 and 2.72
CCOC(=O)C1=C(COCCN)NC(C)=C(C(=O)OC)C1c1ccccc1Cl.O=S(=O)(O)c1ccccc1 (stereo not drawn),IRF Lucia reporter activity,"RAW-Dual [2]; library stock concentration (final ~1000-fold dilution): 10 mM, cytotoxicity flag (confluency mask): cytotoxic (confluency <70% of control)",3.36
COC(=O)C1=C(C)NC(C)=C(C(=O)OCC(C)C)C1c1ccccc1[N+](=O)[O-] (stereo not drawn),IRF Lucia reporter activity,RAW-Dual [2]; [5],0.508
CCCC(=O)OCOC(=O)C1=C(C)NC(C)=C(C(=O)OC)C1c1cccc(Cl)c1Cl (stereo not drawn),IRF Lucia reporter activity,RAW-Dual [2]; [5],0.992
COC(=O)C1=C(C)NC(C)=C(C(=O)OC)C1c1ccccc1[N+](=O)[O-] (library stock concentration (final ~1000-fold dilution): 10 mM),IRF Lucia reporter activity,RAW-Dual [1]; [4],0.606
same,IRF Lucia reporter activity,RAW-Dual [1]; agonist: LPS (TLR4) 0.1 ug/mL,0.554

# — the supplement of paper PMC10037445
